# Assay outcomes deposited in PubChem BioAssay by several laboratories.
# dFosB activator: activators of delta FosB homodimer, primary screen, biochemical, fluorescence polarization, TAMRA-CDK5 oligo, single point; purified delta FosB; percent of positive-control signal above neutral wells; activation, % at 25 µM; 0.99% of 340,000 active; AID 493131, 2011;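 active = mean activation above about 17%, with every replicate also reaching it, limit read from the data, passing the limit was not always enough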
# Target sequence (P13346 whole entry, looked up): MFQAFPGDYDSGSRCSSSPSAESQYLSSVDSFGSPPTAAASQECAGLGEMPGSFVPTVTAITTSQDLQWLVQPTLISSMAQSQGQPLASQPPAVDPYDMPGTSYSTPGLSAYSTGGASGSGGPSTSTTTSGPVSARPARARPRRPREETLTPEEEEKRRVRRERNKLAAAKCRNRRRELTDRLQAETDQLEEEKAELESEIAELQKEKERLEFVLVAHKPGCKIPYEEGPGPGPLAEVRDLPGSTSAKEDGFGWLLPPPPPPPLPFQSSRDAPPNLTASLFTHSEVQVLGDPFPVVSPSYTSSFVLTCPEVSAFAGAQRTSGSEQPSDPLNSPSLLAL
# HSF1 inh: HSF1 inhibitors in luciferase reporter cells, primary screen, cell-based, NIH3T3, luminescence; NIH3T3-HGL HSE-luciferase, MG132-induced, luminescence 8 h; stronger effect = lower value; activity change, negative = inhibition, % at 7.5 µM (by protocol); 0.77% of 300,000 active; AID 2098, 2009;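 active = more than half of replicate wells show activity change below -50%, luminescence cut by over half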;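 also: luciferase reports HSF-1 transcriptional activity via heat shock element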
# Platelet DG rel: inhibitors of platelet dense granule secretion, primary screen, cell-based, MLPCN, human platelets; AID 1663, 2009; human platelet-rich plasma, SFLLRN dense granule ATP release, luminescence; inhibition, %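 (compounds screened at 7.5 µM in platelet-rich plasma)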; 0.22% of 300,000 active;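 active = mean replicate score, as percent of positive control, at or above 50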
# HSF1 activator: HSF-1 activators, primary screen, NIH3T3-HGL cells, MG132 stress, luminescence, single point; 1.7% of 300,000 active; activation, % at 9 µM; NIH3T3-HGL HSF-1 luciferase reporter, 8 h; 100% = twice DMSO control signal;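 active = mean replicate activation of at least 50% with a set share of replicates each reaching 50%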
# MPTP block: mitochondrial permeability transition pore inhibitors, primary screen, biochemical, isolated mouse mitochondria, absorbance; 1.4% of 360,000 active; inhibition, % at 10 µM; Ca2+ swelling absorbance, 30 min;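 active = inhibition of 50% or more, scaled per plate between neutral and stimulator controls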
# HSP90 refold inh: HSP90 inhibitors, primary screen, cell lysate, luminescence. 0.91% of 290,000 active. inhibition, % at 5.6 µM. Rabbit reticulocyte lysate, luciferase refolding luminescence, 3 h;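 active = inhibition above the screen-wide mean plus 3 SD, computed separately per campaign, cut at about 16% in these data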;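 also: inhibitors lower the luminescence because luciferase stays unfolded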
# Numbers stand for hits; - = inactive; ? = inconclusive; . = no result given. This is a sample that favours compounds with a hit; in the whole collection about 4.9% have one here.
SMILES,dFosB activator,HSF1 inh,Platelet DG rel,HSF1 activator,MPTP block,HSP90 refold inh
O=C(CCc1nc(-c2ccccc2)no1)NCc1ccccc1CN1CCOCC1,-,.,.,.,-,.
Cc1nn(C)c2ncc(C(=O)c3cc(F)ccc3O)cc12,-,-,-,-,-,-
O=C1C=CC(O)(c2cc(=O)c3c(O)cc(O)cc3o2)C=C1,-,-91,-,-,-,-
COC(=O)N/N=C/c1ccc(-c2cccc(Cl)c2)o1,-,-,-,-,-,-
CCS(=O)(=O)c1ccc(O)c(NC(=O)c2cc(OC)c(OC)c(OC)c2)c1,-,-,-,-,-,-
CCOC(=O)c1sc(NC(=O)CCN2CCC(C)CC2)c(C(=O)OCC)c1C,-,-,-,233,-,-
Cc1ccc(OCC(=O)O/N=C(\N)c2ccccn2)cc1C,.,-,-,108,-,-
O=C(CNC(=O)c1ccc2c(c1)OCO2)N/N=C(Br)/C=C/c1ccccc1,-,-,-,66,-,-
CC1=CC2C(C(O)CC3(C)C2CC(C)C32OCOC23COCO3)C2(C)C/C(=C\O)C(=O)C=C12 (stereo not given),-,94,.,94,-,.
Cc1ccc(Nc2nc(C)cc(C)c2C#N)c(C)c1,.,.,.,.,-,.
Cc1nc(N2CCC(C)CC2)c2oc3ccccc3c2n1,-,-,60,-,-,-
COc1ccc(CCn2c(C)cc3c(c2=O)C(c2ccc4c(c2)OCO4)C(C#N)=C(N)O3)cc1OC (stereo not given),51,-,-,-,-,-
O=C(Nc1ccc(NC(=O)c2ccco2)nc1)c1ccco1,-,-,-,-,-,-
O=C(Nc1nccs1)c1ccc(COc2ccc(Cl)cc2)o1,-,-,-,56,-,-
Cn1ccnc1SCC(=O)c1ccc2ccccc2c1,-,-,-,212.6,-,-
CC1Cc2c([nH]c3ccccc23)C(=O)N1 (stereo not given),-,-,-,-,-,-
COc1ccc(NC(=O)c2ccc(S(=O)(=O)N3CCCCC3)cc2)cc1OC,-,.,.,.,-,.
COc1cc(NC(=O)c2c(OC)cccc2OC)ccc1NC(=O)c1cc2ccccc2o1,-,-,-,52,-,-
Cc1[nH]n(-c2ccccc2)c(=O)c1C(C[N+](=O)[O-])c1ccc(Cl)cc1 (stereo not given),-,-,-,133,-,-
Brc1ccc(-c2nc(-c3ccncc3)no2)cc1,-,-,-,-,-,-
O=C(CSc1nccn(-c2ccc(F)c(F)c2)c1=O)NC1CCCC1,-,-,-,62,-,.
CC(NS(=O)(=O)c1cc2c3c(c1)CCN3C(=O)CC2)c1ccccc1 (stereo not given),.,.,.,.,-,.
O=S(=O)(c1ccccc1)c1nc(NCc2ccccc2)sc1Cl,-,-,-,-,-,-
CN1CCc2c(sc(NC(=O)c3ccc(S(=O)(=O)N4CCCCCC4)cc3)c2C(N)=O)C1,54,-,-,-,-,-
O=C(COC(=O)C1C2CC3OC(=O)C1C3C2)Nc1cccc(Cl)c1 (stereo not given),-,-64,-,-,-,-
SMILES,dFosB activator,HSF1 inh,Platelet DG rel,HSF1 activator,MPTP block,HSP90 refold inh
CSCC[C@H](NC(=O)[C@@H]1Cc2ccccc2CN1)C(=O)Nc1ccc2c(c1)OCCO2,-,-52,-,-,-,-
Cc1ccc(C=NNc2nc3c([nH]2)c(=O)n(C)c(=O)n3C)cc1,-,.,.,.,-,.
CCOC(=O)/C(=C/C=C1\Sc2cc(C)c(C)cc2N1CC)C(C)=O,-,-,-,-,-,-
Cc1ccc(C2C(C#N)=C(N)SC(N)=C2C#N)o1,.,-,-,-,.,-
O=C(N/N=C/c1ccccn1)c1cc([N+](=O)[O-])cc([N+](=O)[O-])c1,-,-,-,-,-,-
CCOc1ccc(CCNC(=O)COn2nnc3ccc(S(=O)(=O)N4CCOCC4)cc32)cc1OCC,-,-,-,-,-,.
O=C(N/N=C/c1ccccn1)c1ccc([N+](=O)[O-])cc1,-,-81,-,-,-,-
COc1cc(NC(=O)CCc2nnc3ccc(N4CCOCC4)nn23)cc(OC)c1OC,-,-,-,-,-,-
COc1ccc(S(=O)(=O)N2CCCOC2CNC(=O)C(=O)NC2CCCC2)cc1 (stereo not given),-,-,-,-,-,-
Cc1cccc2sc(N(CCCN(C)C)C(=O)c3ccc4ncsc4c3)nc12,-,-,-,-,-,17
CCc1[nH]nc2c1C(c1ccsc1)C(C#N)=C(N)O2 (stereo not given),-,-,-,53,-,-
Cc1ccccc1Nc1nc(NCc2ccco2)c2ccccc2n1,36.3,-,-,-,-,-
Cc1ccc(S(=O)(=O)N2CCCC(C(=O)NCCc3ccc4c(c3)OCO4)C2)cc1 (stereo not given),-,-68,-,-,-,-
O=C(COC(=O)/C=C/c1cccc([N+](=O)[O-])c1)NCc1ccc2c(c1)OCO2,?,-,-,-,-,-
Cn1c(=O)c2cn(-c3ccc4c(c3)OCCO4)cc2n(C)c1=O,-,-67,-,-,-,-
O=C(Nc1ccc(F)c(Cl)c1)Nc1cnccn1,-,-,-,-,-,-
Cc1cc(C)n(-c2cc(=O)n(C)c(=O)n2C)n1,-,-,-,67,-,-
COc1cccc(-c2nnc(SCc3nc4ccccc4[nH]3)n2N)c1,-,-,-,71.5,-,-
Cc1ccc(S(=O)(=O)Nc2nc3ccccc3nc2NCc2ccco2)cc1,-,-,-,67.6,-,-
OC(COc1cccc2ccccc12)CN1CCOCC1 (stereo not given),-,.,.,.,-,.
Cc1ccc(-c2nc(SC(C)C(=O)N3CCOCC3)n[nH]2)cc1 (stereo not given),-,-,61.3,-,-,-
Cc1[nH]c2ccc(-c3nnc(SCC(=O)c4ccc(F)cc4)o3)cc2c1C,-,-60,-,-,-,-
O=C(Nc1ccc(S(=O)(=O)N2CCCCC2)cc1)c1ccccc1Cl,-,-,-,-,-,-
O/N=C/c1ccc(OCc2ccccc2)c(Cl)c1,-,-,-,58,-,-
CN1N=C2c3ccccc3CCC2C1c1ccc(C(F)(F)F)cc1 (stereo not given),.,-57.6,-,-,.,-
SMILES,dFosB activator,HSF1 inh,Platelet DG rel,HSF1 activator,MPTP block,HSP90 refold inh
S=C(NCc1ccco1)N/N=C/c1ccc(Cl)cc1,-,-,-,95,-,-
CC(C)c1onc(C(=O)N2CCN(c3ccc(F)cc3)CC2)c1[N+](=O)[O-],-,-,-,-,-,-
O=C(N/N=C/C(Br)=C/c1ccccc1)c1cc(-c2ccco2)[nH]n1,-,-,-,130,-,-
Cc1ccccc1NC1(C#N)C(=O)Nc2ccccc21 (stereo not given),-,-,-,-,-,-
O=C(Nc1nnc(C2CC2)s1)C1COc2ccccc2O1 (stereo not given),-,-,-,-,-,-
CN(c1ccccc1)c1ccc(/C=C(\CCC(=O)O)c2nc3ccccc3s2)cc1[N+](=O)[O-],-,-,-,56.7,-,-
O=C(Nc1cccc(Br)c1)c1cc2ccccc2o1,-,-,-,86,-,-
CCOC(=O)c1c(NC(=O)c2ccccc2)sc2c(O)c(CN(CC)CC)ccc12,-,-73,-,-,-,-
